PubChem BioAssay AID977606 (Broad Institute, 2014)
In all, about 1,500 compounds went through this assay and about 430 (29%) were called active. A selection follows. Entries with a potency or affinity are not part of this list. Values without a mark were called inactive. How the calls were made is not given here.

Assay: glucose-independent GLuc insulin release activation – cell-based, INS-1E, Gaussia luciferase, luminescence, cherry-pick, counter-screen for glucose-dependent insulin secretion activators, dose response (AID 977606);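 further: 0% = median of neutral control wells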
Details: INS-1E Gaussia luciferase insulin secretion, no glucose, 100% = twice neutral-control luminescence; series mostly up to 35 µM; activation: at the top concentration

Structure (SMILES)	activation
CNc1nc(Cl)nc2c1ncn2-c1ccccc1	19.5%
COc1ccc(CCN2CC(=O)NC(=O)C2)cc1OC	22.1%
CCOC(=O)Cn1c(=O)n(Cc2ccccc2)c(=O)c2cccnc21	-6.95%
COc1ccc(S(=O)(=O)Nc2ccc3c(c2)OCO3)cc1OC	-6.28%
C[C@@H]1O[C@H](C2CCCC2)CC2=C1C(=O)OC(C)(C)O2	41.4%
COc1ccc(S(=O)(=O)N2CCOCC2)cc1NC(=O)COc1ccccc1	-8.73%
CCOc1ccc(C(=O)OCC(=O)Nc2cc(C)on2)cc1OCC	-7%
COc1cc(C(C(=O)NC2CCCC2)N(Cc2ccco2)C(=O)c2snc(C(N)=O)c2N)cc(OC)c1OC (configuration not stated)	12.9%
N#CN=CN1CC=C(c2ccc(Cl)cc2)CC1	2.48%
CC(=O)Nc1sc(C)c(C)c1C(=O)OCC(=O)Nc1cc(S(C)(=O)=O)ccc1Cl	-6.45%
CCOC(=O)c1cc(CC)sc1NC(=O)COC(=O)c1cnccn1	-2.44%
COc1ccc(CCNCc2cc3ccc(C)cc3[nH]c2=O)cc1OC	5.42%
COc1cc(OC)c(OC)cc1CCC(C)NC(=O)Cc1ccccc1 (configuration not stated)	-9.61%
COc1cc2c(cc1OC)-c1cc(Nc3ccc(N(C)C)cc3)nc(=O)n1CC2	-14.1%
COc1ccc(N2CC(NS(=O)(=O)c3cccs3)CC2=O)cc1OC (configuration not stated)	-15.1%
CCOC(=O)Cn1nc(-c2ccccc2)c(-c2ccccc2)nc1=O	6.82%
O=C(O)c1ccc(-c2nc(-c3ccccc3)c(-c3cccs3)[nH]2)cc1	2.7%
O=C(Cc1c[nH]c2ccccc12)N[C@@H](Cc1c[nH]c2ccccc12)C(=O)O	-0.773%
Cc1ccc(S(=O)(=O)N(C)c2nc3ccccc3n3c(C(C)C)nnc23)cc1	-5.47%
O=C(N/N=C/c1cc(Cl)ccc1O)c1ccc(Br)cc1	-1.82%
C=CCc1cccc(/C=N/NC(=O)CCC(=O)Nc2ccc(C)cc2)c1O	-11%
COc1ccc(-c2nnc(-c3cccs3)o2)cc1OC	-3.37%

Structure (SMILES)	activation
CCCCOc1ccc(-c2nnn(CC(=O)c3c[nH]c4ccccc34)n2)cc1	12.5%
CC(=O)c1cccc(N(CC(=O)NC2CCCCC2)C(=O)Cn2nnc(-c3ccccc3)n2)c1	-3.95%
Cc1ccc2c(c1)C=CC(C#N)N2C(=O)c1ccccc1 (configuration not stated)	-0.327%
CC(=O)N1CCN(c2nc(-c3cccs3)nc3ccccc23)CC1	-10.7%
CN[C@H]1C[C@@H](c2ccccc2)N(C(C)=O)C[C@H]1CO	27.8%
CCOC(=O)N1CCN(S(=O)(=O)c2ccc3c4c(cccc24)C(=O)N3)CC1	-16.3%
C=CCn1cc(Cl)cc(C(=O)Nc2ccccc2)c1=O	-11.1%
CS(=O)(=O)c1nc(S(=O)(=O)c2ccc(Cl)cc2)c(N2CCCCCC2)s1	-11.7%
c1ccc(-c2nnc3ccc(N4CCC5(CC4)OCCO5)nn23)cc1	-12.7% [at 11 µM]
O=C(O)c1ccc(-n2nnnc2SCc2ccccc2Br)cc1	3.9%
CCC1OC(C2CC2)CC2=C1C(=O)OC(C)(C)O2 (configuration not stated)	12%
c1ccc(CCN2CCN=C2Nc2ccccc2)cc1	8.32%
O=C(NC1CCCCC1)C(c1ccc(F)cc1)N(Cc1ccccc1)C(=O)CN1C(=O)c2ccccc2S1(=O)=O (configuration not stated)	19.7%
COc1cc(C(=O)O)ccc1OCc1ccccc1	7.43%
COc1ccc(/C=N/NS(=O)(=O)c2ccccc2)cc1OC	-6.16%
O=C(O)c1ccc(-n2nnnc2SCc2cccc(Br)c2)cc1	-19%
CCCCNc1cc(Cl)nc(N)n1	-9.67%
O=C(N/N=C/c1ccncc1)c1cc(-c2ccc(Br)s2)[nH]n1	15.7%
CC1=CC(c2ccccc2)n2nc(NC(=O)CCC(=O)O)nc2N1 (configuration not stated)	23.7%
CC(=O)NCCNC(=O)CNC(=O)c1ccc(Cl)cc1	-4.51%
C=CCn1cnc2scc(-c3ccc(OC)cc3)c2c1=O	-6.85%
COc1cc2c(cc1OC)/C(=C/C(=O)c1ccc(NC(C)=O)cc1)NCC2	-1.92%

Structure (SMILES)	activation
COC(=O)c1sc2ccccc2c1NC(=O)c1cccs1	5.35%
O=C(Nc1nonc1NC(=O)c1cccs1)c1cccs1	2.51%
CCOc1ncccc1C(=O)Nc1ccc(S(=O)(=O)Nc2nccs2)cc1	10.1%
O=C(O)c1cccc(N/N=C/c2sc(N3CCOCC3)nc2-c2ccccc2)c1	5.36%
Cc1ccc(NC(=O)CC2S/C(=N/N=C/c3c[nH]c4ccccc34)NC2=O)cc1 (configuration not stated)	-5.04%
Cc1ccc(CC2S/C(=N/c3ccccn3)NC2=O)cc1 (configuration not stated)	2.79%
CCc1ccc2c(c1)cc(CN(Cc1ccco1)C(C)=O)c1nnnn12	-15.1%
N#CCc1nn2c(-c3ccccc3)ccnc2c1C#N	-3.25%
O=C(OCc1c(-c2ccccc2)ncc2ccccc12)c1cccs1	21.3%
O=C(NCc1ccco1)c1ccc2c(=O)n(CCC3=CCCCC3)c(=O)[nH]c2c1	-26.6%
Cc1c(CC(=O)O)c(=O)oc2c(C)c(OCc3ccccc3Br)ccc12	-2.31%
N#Cc1c(N)n(C2CCCCC2)c2nc3ccccc3nc12	57.7%
COc1ccc(-n2c(O)cnc2Nc2nc(C)cc(C)n2)cc1OC	-3.92%
CCn1ccc(C(=O)Nc2ccccc2SC)n1	1.42%
CCOC(=O)Cn1c(=O)n(Cc2ccc(OC)cc2)c(=O)c2cccnc21	-7.55%
COc1ccc(CNC(=O)COC(=O)c2cc(C)nc3ccccc23)cc1	-10.3%
Cc1ccc(NC(=O)[C@@H](Cc2ccccc2)NC(=O)[C@H]2O[C@@H](n3ccc(=O)[nH]c3=O)[C@H](O)[C@@H]2O)cc1C	23.2%
CNc1nc(N)c(C(=O)C(C)(C)C)s1	-4.21%
COCCn1c(=S)[nH]c2sc3c(c2c1=O)CCCC3	-6.53% [at 11 µM]
COc1ccc(OC)c(C2=Nn3c(nnc3-c3ccncc3)SC2)c1	-10.9%
CC(C)Cn1c(=O)n(C)c(=O)c2[nH]cnc21	-2.64%
O=C(NCC1CCCO1)C1CCC(N2C(=O)c3ccccc3C2=O)CC1 (configuration not stated)	-8.16%

Structure (SMILES)	activation
CC(C)NC(=O)C1(C)CN(S(C)(=O)=O)CC(=O)N1CCCN1CCOCC1 (configuration not stated)	2.72%
O=C(CC1SC2=NCCN2C1=O)Nc1ccc(Br)cc1 (configuration not stated)	-8.59%
O=C(NC1CCCC1)C(C1CC1)n1c(-c2ccccn2)nc2ccccc21 (configuration not stated)	-18.3%
COc1ccc(C(O)c2nccc3cc(OC)c(OC)cc23)cc1OC (configuration not stated)	-5.12%
O=C(NN=C1CCCC1)c1cc(-c2ccccc2)n[nH]1	-20%
COc1ccc(/C=N/NC(=O)c2cc(-c3ccc4c(c3)OCO4)n[nH]2)cc1OC	-16.1%
Cc1cccc(CN2C(=O)CSc3ccc(C(=O)NC4CC4)cc32)c1	0.275%
CNc1nc(Sc2ccccc2)cc(C(F)(F)F)n1	129%
CCOC(=O)c1cnc2ccc(Cl)cc2c1Nc1ccc(S(=O)(=O)Nc2ncccn2)cc1	-1.89%
CC(=O)c1cccc(Nc2ncnc3ccc(Br)cc23)c1	-12.3%
Cc1cc(C(=O)Nc2cccc(O)c2)c(C)o1	-9.65%
COc1ccc(Cl)cc1C(=O)Nc1cccc(-c2ccc3nncn3n2)c1	-8.31%
Cc1ccnc(NC(=O)Nc2ccc(Br)cc2Cl)c1	4.76%
COc1ccc(/C(C)=N/Nc2ccc(C(=O)O)cc2)cc1OC	13.4%
COc1ccc(CCN(C)C(=O)CCNS(=O)(=O)c2ccccc2C(F)(F)F)cc1OC	0.4%
COc1nc(-c2ccccc2)c2cc(C)ccc2n1	2.68%
NNc1nc(-c2ccccc2)c2ccccc2n1	-5.34%
NC(=O)c1cc2cc(Cl)ccc2o/c1=N/NC(=O)c1cccs1	-11.5%
COc1ccc(/C=C2/SC(=O)N(NS(=O)(=O)c3ccccc3)C2=S)cc1OC	8.84%
CCc1nc2ccc(C(=O)N(C)CCCN(C)C)cn2c1N(C=O)CCC(C)C	12.7%
CCCc1cc2c(OC)ccc(O)c2c(=O)n1C	17.8%
CC(=O)Nc1ccc(Cl)c(-c2nc3ncccc3o2)c1	-0.068%

Structure (SMILES)	activation
CCn1nc(C(=O)Nc2ccc3nc(C)sc3c2)c2ccccc2c1=O	4.93%
CNc1cc(-c2ccc(OC)c(OC)c2)ncn1	0.426%
CC(C)c1c(C(=O)N/N=C/c2cccc3ccccc23)nnn1-c1nonc1N	-18.9%
CC(C)Nc1nc(NC(C)(C)C)nc(Oc2ccc(=O)n(C)n2)n1	-1.51%
COc1cc2c(cc1OC)-c1cc(Nc3ccc(C)cc3)nc(=O)n1CC2	-11.2%
COc1ccc(OC)c(N(CC(=O)NN=C2CCN(C)CC2)S(=O)(=O)c2ccccc2)c1	2.12%
CCCCC(=O)Nc1ccc(C(=O)NNC(=O)c2ccc(C)c(Br)c2)cc1	-4.37%
COc1ccc(/C=N/n2c(-c3n[nH]c4c3CCC4)n[nH]c2=S)cc1OC	-11.4%
NC(=O)c1ccsc1NC(=O)COC(=O)CNC(=O)c1ccc(Cl)cc1	-1.84%
COc1ccc(C(=O)NCC(=O)OCC(=O)Nc2sccc2C#N)cc1OC	-1.08%
Cc1cc2oc(=O)cc(CN3CCOCC3)c2c(C)c1Cl	-14.3%
c1ccc2c(NCC3CCCO3)nc(N3CCCCC3)nc2c1 (configuration not stated)	-9.01%
COc1cc(C2N(C)CCC3(OCCO3)C2(C)C)cc(OC)c1OC (configuration not stated)	-3.95%
CCOc1ccc2oc(C(=O)N(C)CCc3ccc(OC)c(OC)c3)c(C)c2c1	11%
COc1ccc(-c2cc3nc4ccccc4n3c(N)c2C#N)cc1	0.43%
O=C(NCCCNc1ccnc2cc(Cl)ccc12)c1ccccc1F	15.9%
COc1ccc(C(=O)Cc2cc3cccc(OC)c3oc2=O)cc1	-13.9%
COc1cccc(NC(=O)CN(C)C(=O)Cn2[nH]c(=O)c3ccccc3c2=O)c1	7.36%
CCn1c(=O)[nH]c(=O)c2c(N)c(C(=O)c3cc(F)ccc3F)sc21	-0.669%
